# Test results taken from PubChem BioAssay AID2073 (Sanford-Burnham Center for Chemical Genomics, 2009).
# Out of some 290,000 compounds screened, about 570 (0.2%) were called active. Not shown: some 1% with an inconclusive outcome. No stated cut-off is given here; in the data, active means inhibition mostly above about 51% (no sharp cut-off); inconclusive means no clear call, values can overlap the other calls; inactive means mostly below about 53%. The sample as a whole holds a higher share of actives than the screen did.
# Target: Voltage-dependent N-type calcium channel subunit alpha-1B (Homo sapiens) (UniProt Q00975)
# Sequence (Q00975 whole entry, looked up): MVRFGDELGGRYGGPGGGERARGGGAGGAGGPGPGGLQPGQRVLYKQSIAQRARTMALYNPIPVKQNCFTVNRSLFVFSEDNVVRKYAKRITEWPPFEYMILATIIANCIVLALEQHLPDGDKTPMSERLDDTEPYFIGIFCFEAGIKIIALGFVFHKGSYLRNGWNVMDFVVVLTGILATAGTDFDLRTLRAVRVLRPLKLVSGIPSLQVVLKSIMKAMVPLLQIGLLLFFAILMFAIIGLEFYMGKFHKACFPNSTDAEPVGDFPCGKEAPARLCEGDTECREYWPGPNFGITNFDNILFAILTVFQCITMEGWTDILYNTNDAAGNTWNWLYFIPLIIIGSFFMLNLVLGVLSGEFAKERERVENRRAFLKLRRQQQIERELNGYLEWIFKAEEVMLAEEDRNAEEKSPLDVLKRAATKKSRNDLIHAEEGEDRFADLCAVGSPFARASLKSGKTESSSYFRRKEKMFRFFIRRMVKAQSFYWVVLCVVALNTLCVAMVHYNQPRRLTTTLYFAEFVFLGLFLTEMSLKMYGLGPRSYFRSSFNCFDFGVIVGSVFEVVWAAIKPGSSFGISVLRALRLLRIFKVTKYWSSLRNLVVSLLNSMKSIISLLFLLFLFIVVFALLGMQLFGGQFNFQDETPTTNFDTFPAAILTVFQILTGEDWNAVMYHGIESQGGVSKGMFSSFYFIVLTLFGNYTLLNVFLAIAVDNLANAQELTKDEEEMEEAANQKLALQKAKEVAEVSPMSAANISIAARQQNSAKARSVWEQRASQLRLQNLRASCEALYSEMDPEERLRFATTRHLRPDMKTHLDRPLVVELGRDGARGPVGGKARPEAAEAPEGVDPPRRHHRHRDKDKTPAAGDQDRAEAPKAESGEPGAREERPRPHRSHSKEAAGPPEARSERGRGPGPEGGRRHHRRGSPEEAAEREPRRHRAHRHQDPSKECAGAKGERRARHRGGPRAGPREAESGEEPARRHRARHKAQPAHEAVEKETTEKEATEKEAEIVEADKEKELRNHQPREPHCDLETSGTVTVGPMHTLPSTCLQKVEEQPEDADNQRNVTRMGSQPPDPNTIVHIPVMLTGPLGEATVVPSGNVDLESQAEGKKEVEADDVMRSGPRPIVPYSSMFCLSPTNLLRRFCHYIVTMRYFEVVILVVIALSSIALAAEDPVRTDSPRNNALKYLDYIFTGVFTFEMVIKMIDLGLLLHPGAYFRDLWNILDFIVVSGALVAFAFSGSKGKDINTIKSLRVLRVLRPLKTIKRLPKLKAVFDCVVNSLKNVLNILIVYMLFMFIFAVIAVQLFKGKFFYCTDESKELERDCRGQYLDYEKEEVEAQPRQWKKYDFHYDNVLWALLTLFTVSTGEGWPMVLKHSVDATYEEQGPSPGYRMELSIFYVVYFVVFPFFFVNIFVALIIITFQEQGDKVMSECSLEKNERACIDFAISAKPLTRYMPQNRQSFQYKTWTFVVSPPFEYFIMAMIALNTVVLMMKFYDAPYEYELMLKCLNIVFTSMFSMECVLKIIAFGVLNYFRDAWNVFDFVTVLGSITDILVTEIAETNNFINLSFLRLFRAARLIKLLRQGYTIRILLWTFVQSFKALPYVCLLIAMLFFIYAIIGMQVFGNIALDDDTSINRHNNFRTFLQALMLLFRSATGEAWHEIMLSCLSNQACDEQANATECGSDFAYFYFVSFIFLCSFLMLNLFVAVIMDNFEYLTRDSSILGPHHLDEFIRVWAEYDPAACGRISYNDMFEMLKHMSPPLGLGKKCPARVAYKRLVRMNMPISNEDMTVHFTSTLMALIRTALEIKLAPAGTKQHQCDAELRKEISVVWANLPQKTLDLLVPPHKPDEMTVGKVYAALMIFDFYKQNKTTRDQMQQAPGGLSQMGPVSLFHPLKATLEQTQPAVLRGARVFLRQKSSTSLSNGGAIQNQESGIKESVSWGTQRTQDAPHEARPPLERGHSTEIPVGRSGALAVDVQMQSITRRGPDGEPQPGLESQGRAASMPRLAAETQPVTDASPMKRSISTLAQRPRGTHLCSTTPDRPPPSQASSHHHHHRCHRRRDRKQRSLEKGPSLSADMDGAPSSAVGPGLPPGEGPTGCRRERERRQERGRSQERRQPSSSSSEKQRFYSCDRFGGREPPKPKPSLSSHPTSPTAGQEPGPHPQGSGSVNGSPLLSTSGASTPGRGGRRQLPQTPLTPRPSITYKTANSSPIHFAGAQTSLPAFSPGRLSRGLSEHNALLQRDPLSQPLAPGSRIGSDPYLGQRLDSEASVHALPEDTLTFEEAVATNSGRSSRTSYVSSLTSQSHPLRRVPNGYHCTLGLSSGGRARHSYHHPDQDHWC
# Experiment: inhibitors of Mint1-CaV2.2 protein interaction, biochemical, HTRF (AID 2073)
# Details: at 20 µM, stronger effect = higher value
Compound,inhibition,inhibition (measured here: average of repeat tests)
O=C(CCN1C(=O)S/C(=C\c2ccccc2)C1=O)Nc1ccc(S(=O)(=O)Nc2nccs2)cc1,-6.5% (inactive),–
O=C(O)c1ccc(/C=C/c2nc3sc4c(c3c(=O)[nH]2)CCC4)cc1,40.5% (inactive),–
N#Cc1c(Nc2ccccc2)c(/C=N/NCCO)c[nH]c1=O,-20.2% (inactive),–
O=C(CC1NCCNC1=O)Nc1cccc([N+](=O)[O-])c1 (configuration not stated),-6.8% (inactive),–
C#CCOCCOCCOCCNc1nc(N2CCN(C(=O)C(Cc3ccc(O)cc3)n3cc(C(N)CC(C)C)nn3)CC2)nc(N2CCN(C(=O)C(Cc3cc4ccccc4[nH]3)n3cc(C(N)Cc4ccc(O)cc4)nn3)CC2)n1 (configuration not stated),14.6% (inactive),–
NC(=O)C1(C(N)=O)OC1c1ccc(Cl)cc1Cl (configuration not stated),6.5% (inactive),–
CN1CCN(c2ccccc2NC(=O)c2ccc3c(c2)OCCO3)CC1,8.9% (inactive),–
O=C(COC(=O)c1ccc(O)cc1)Nc1cccc(S(=O)(=O)NC2=NCCCCC2)c1,-9.8% (inactive),–
O=c1nc2c(O)cccn2c2c1c(=O)[nH]c1ccccc12,66.4% (active),–
O=C(Nc1ccc2c(c1)OCCO2)c1cccc(Br)c1,-4.4% (inactive),–
CC[N+](CC)(CC#Cc1ccccc1)CC(=O)c1ccc(Cl)cc1,-0.1% (inactive),–
Cc1ccc(-n2ncc3c2CCCC3NC(=O)CCn2ccnc2C)cc1C (configuration not stated),-3.7% (inactive),–
Brc1ccc(C2=Nc3cccc4cccc(c34)N2)o1,-20.5% (inactive),–
O=C(Nc1cccc(Cl)c1)Nc1ccccc1C(=O)NCc1ccco1,3.4% (inactive),–
CC(=O)c1sc2nc(CSc3nncn3C)[nH]c(=O)c2c1C,22.1% (inactive),–
COc1ccc(/C=C/C(=O)NC(=S)Nc2cc3oc4ccccc4c3cc2OC)cc1,0.7% (inactive),–
CC(C)c1ccc(OCC(O)CN2CCCC2)cc1 (configuration not stated),-4.2% (inactive),–
Cc1ccc(-c2c(C(=O)Nc3ccccc3C)c(C)[nH]c(=S)c2C#N)o1,33.2% (inactive),–
COC(=O)c1c(NC(=O)COC(=O)c2ccccc2O)sc2c1CCCCC2,-3% (inactive),–
CC(=O)Nc1ccc2nsnc2c1,9% (inactive),–
COc1ccccc1N1CCN(C(=O)C2CCN(C(=O)c3cccc(Cl)c3)CC2)CC1,6.4% (inactive),–
COc1cc(C2c3c([nH]c(=O)[nH]c3=O)Nc3ccc4ccccc4c32)ccc1O (configuration not stated),-1.1% (inactive),–
Cc1ccc(N2CCN(/N=C/C=C/c3ccccc3)CC2)cc1,2.8% (inactive),–
CCn1ncc(-c2ccnc3cc(C(=O)O)nn23)c1C,67.9% (active),–

Compound,inhibition,inhibition (measured here: average of repeat tests)
O=C(/C=C/c1ccc2c(c1)OCO2)Nc1nc(-c2ccccc2)cs1,26% (inactive),–
O=C(O)Cn1nnnc1-c1ccc(F)cc1,0% (inactive),–
O=C(OCn1ncc(Cl)c(Cl)c1=O)c1ccc(F)cc1,-3% (inactive),–
CCCCN(C)C(=O)c1c[nH]c2ccc(S(=O)(=O)N3CCOCC3)cc2c1=O,24.6% (inactive),–
Cc1cc(-c2csc(NC(=O)c3ccc(C#N)cc3)n2)c(C)n1Cc1ccccc1,31.3% (inactive),–
CCc1ccc(NC(=O)Cn2nnc(C(=O)NCc3cccs3)c2N)cc1,26.5% (inactive),–
CCOC(=O)CCCCCN1C(=O)c2cccc3cccc(c23)C1=O,-9.7% (inactive),–
O=C(Nc1ccc(C2=NCCN2)cc1)c1ccc(Cl)c(C(=O)Nc2ccc(C3=NCCN3)cc2)c1,36.8% (inactive),–
COc1ccccc1N1CCN(C(=O)c2ccc3nc(-c4ccco4)c(-c4ccco4)nc3c2)CC1,70% (active),–
Cc1cccc(C)c1-n1c(C)nn(CC2CC2)c1=O,-5.7% (inactive),–
O=C1/C(=C/c2ccco2)Cc2ccccc21,11.1% (inactive),–
N=C1C(c2nc(-c3ccc(Br)cc3)cs2)=C(O)CN1NC(=O)c1ccc([N+](=O)[O-])cc1,34.5% (inactive),–
Cc1cc(OCC(O)CN2CCCC2)ccc1C(C)C (configuration not stated),-5.6% (inactive),–
COC(=O)Cn1c(C)nc2c(sc3nc(C)cc(C)c32)c1=O,7.1% (inactive),–
Cc1ccsc1/C=N/NC(=O)CO,7.8% (inactive),–
Cc1cc(C)cc(NC(=S)NCc2cccnc2)c1,-3.3% (inactive),–
CCCCCC(=O)N(O)C1CC(=O)N(c2ccccc2)C1=O (configuration not stated),44.4% (inactive),–
COc1ccc(NC2CCCN(C(=O)c3csc(C(C)C)n3)C2)cc1OC (configuration not stated),-10% (inactive),–
O=[N+]([O-])c1ccc(O)c(C=Nc2cccc3ccccc23)c1,-35.1% (inactive),–
Cc1[nH][nH]c(=O)c1C(c1ccc(-c2ccc(Cl)cc2Cl)o1)c1c(C)[nH][nH]c1=O,2% (inactive),–
Cn1c(=O)c2c(-c3ccc(C(C)(C)C)cc3)n(CC3CCCO3)cc2n(C)c1=O (configuration not stated),8.1% (inactive),–
Cc1ccc(NC(=O)NC(=O)CSc2nnnn2C)c(C)c1,-7.8% (inactive),–
CCc1nnc(N/N=C/c2c(C)[nH]c3ccccc23)n1N,55.5% (active),–
Cc1ccc(CSc2nnc(SCC(=O)N/N=C/C=C/c3ccco3)s2)cc1,35.3% (inactive),–

Compound,inhibition,inhibition (measured here: average of repeat tests)
Cc1ccc(C)c(SCC(=O)NC(=O)Nc2ccc3c(c2)OCCO3)c1,1.2% (inactive),–
COc1ccc(S(=O)(=O)Nc2ccccc2Cl)cc1NC(C)=O,1.4% (inactive),–
Fc1cccc(Cl)c1CSc1nnc2ccccn12,4% (inactive),–
COc1cccc(-c2nnc(Nc3nc4c(F)cccc4s3)o2)c1,43.9% (inactive),–
O=C(COC(=O)/C=C/c1ccco1)NCc1ccccc1,13.7% (inactive),–
CN1CCN(S(=O)(=O)c2cccc(C(=O)Oc3ccccc3Cl)c2)CC1,14.6% (inactive),–
CC1(C(=O)N2CC3(CC(c4cccc([N+](=O)[O-])c4)=NO3)C[C@H]2C(=O)NCC(N)=O)CC1 (some centres not stated),-4.4% (inactive),–
O=C(Nc1nc2ccccc2s1)c1cccc(S(=O)(=O)N2CCc3ccccc32)c1,8.8% (inactive),–
COc1cccc(C2CC(=O)N3CN(c4cccc(Cl)c4C)CSC3=C2C#N)c1OC (configuration not stated),73.5% (active),–
CCOc1ccc(CCNC(=O)CSc2nnnn2C)cc1OCC,0% (inactive),–
CCN(CC)S(=O)(=O)c1ccc(C(=O)Nc2ccc3c(c2)OCO3)cc1,9.9% (inactive),–
Cc1ccc(-c2[nH]c(-c3ccc(C(=O)O)cc3)nc2-c2ccccc2)cc1,47.8% (inactive),–
COc1cccc(CNC(=O)CSc2nnc3c(n2)[nH]c2ccc(OC)cc23)c1,5.3% (inactive),–
COc1ccc(N2C(=O)C(Cl)=C(N3CCCC3)C2=O)cc1,19.5% (inactive),–
Oc1c(Br)cc(C=Nc2ccc3nc(-c4ccccc4)[nH]c3c2)c(O)c1Br,83.1% (active),–
COc1ccc(Br)cc1/C=c1\sc2nc(-c3ccco3)nn2c1=O,66.4% (active),–
Cc1ccc(NC(=O)c2cc(N3C(=O)C=CC3=O)ccc2N2CCOCC2)cc1Cl,-7.4% (inactive),–
CN1CCN(c2c(F)cc3c(=O)c(C(=O)O)cn4c3c2OCN4C)CC1,33.2% (inactive),–
O=C(COc1ccc(Br)cc1Cl)c1ccc[nH]1,24.7% (inactive),–
Cc1cccc2sc(NC(=O)c3cccc(S(=O)(=O)N4CCc5ccccc54)c3)nc12,68.3% (active),–
CN(C(=S)Nc1ccc(SC(F)F)cc1)C(c1ccccc1)c1ccccc1,-7.4% (inactive),–
CCc1nnc(NS(=O)(=O)c2ccc(NCc3cc(Br)ccc3O)cc2)s1,-6.2% (inactive),–
O=C(OCc1cc(=O)n2c(n1)sc1ccccc12)c1ccc(O)cc1O,60.2% (active),–
Cc1ccc(OCC(=O)N/N=C/C=C/c2ccco2)cc1C,55.3% (active),–

Compound,inhibition,inhibition (measured here: average of repeat tests)
O=C(O)C1CCC(N2C(=O)C3CCCCC3C2=O)CC1 (configuration not stated),-2.9% (inactive),–
CC(C)CCN1C(Nc2ccccc2)=NC[C@@H]1C,2.7% (inactive),–
CCOC(=O)C1=C(C)NC(=O)NC1c1ccc(Cl)cc1Cl (configuration not stated),-3.7% (inactive),–
OCCN1CCN(c2ncnc3c2sc2nc(N4CCOCC4)c4c(c23)CCC4)CC1,3.4% (inactive),–
CS(=O)(=O)C1=NSC2=NC(=O)/C(=C\c3cccn3-c3ccc(Cl)cc3)C(=N)N21,24.5% (inactive),–
CC(=O)N1CCC(C(=O)N2CCN(S(=O)(=O)c3cccs3)CC2)CC1,0.1% (inactive),–
COc1ccc2nc3ccccc3nc2c1,23.5% (inactive),–
S=C(NCc1cccnc1)NCc1cccnc1,-3.7% (inactive),–
COc1cc(OC)c(C2C(C#N)=C(C)NC(C)=C2C#N)c(C(=O)O)c1,-3.5% (inactive),–
Cn1nnc2cc(NC(=O)N3CCN(c4ccccn4)CC3)ccc21,-0.5% (inactive),–
Fc1cccc(Cl)c1CNc1ccc(N2CCCC2)cc1,54% (active),–
c1coc(C2=Nc3cccc4cccc(c34)N2)c1,54.2% (active),–
COc1ccc(/C=C/C(=O)N/C(=C\c2ccco2)C(=O)NCCc2nc3ccccc3[nH]2)cc1,4.5% (inactive),–
CN1CCN(S(=O)(=O)c2ccc(Cl)cc2)CC1,5.7% (inactive),–
N#C/C(=C/c1ccc(N2CCOCC2)o1)c1ccc(Cl)cc1,51.9% (active),–
Cc1cc(C(=O)COC(=O)Cn2c(C(F)(F)F)nc3ccccc32)c(C)n1Cc1ccco1,1.6% (inactive),–
O=C(NCCN1CCOCC1)/C(=C\c1ccccc1Cl)NC(=O)c1ccccc1,9.8% (inactive),–
CN(C(=S)Nc1ccc(SC(F)F)cc1)c1ccc(O)cc1,56.1% (active),–
CCOc1cccc(NC(=O)c2cccc(F)c2)c1,2.7% (inactive),–
C[C@H]1[C@H](C)CC[C@]2(C(=O)O)CC[C@]3(C)C(=CC[C@@H]4[C@@]5(C)CC[C@H](O)C(C)(C)[C@@H]5CC[C@]43C)[C@H]12,41.1% (inactive),–
Cc1cccc(OCC(=O)N/N=C/C=C/c2ccco2)c1,59.6% (inactive),16%
COc1ccc2nc3cccc(OC)c3nc2c1,61.8% (active),–
CCOC(=O)/C=c1\s/c(=C\c2c(OCC)ccc3ccccc23)c(=O)n1CC(=O)NCC1CCCO1 (configuration not stated),10.3% (inactive),–
O=C(Nc1ccc(S(=O)(=O)Nc2nccs2)cc1)c1ccc(F)cc1,11.1% (inactive),–
